From PubChem BioAssay
Shown are actives, neighbours in structure and some others; about 13% of the full set was active somewhere.
HCV inhibitor = blocks hepatitis C virus; Huh7.5.1 HCVcc-Cre infection, luciferase reporter, 44 h; Potency, µM (highest dose often 41.8 µM), for the others: at the highest dose activity change, negative = inhibition, actives largely listed as inhibitors; 340,000 tested, 3.4% active; AID 651820; active = well fitted inhibition curve with a large enough effect; inconclusive = small, poorly fitted or top-dose-only effect, or another doubt; inactive = no such curve, though single readings can be large or run the other way; note: potency is the fitted concentration of half-maximal effect; % is set by controls: 0 for no effect and ±100 for the full control effect
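Infectious HCVcc-Cre (~0.5 moi) was added to cells just after compound, with cells seeded 4 h earlier at 1,000 per well. Luciferase activity after 44 h culture reported infection; substrate was incubated 15 min at room temperature before reading.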
LASV entry inh = inhibitors of Lassa virus binding or cell entry; Lassa virus pseudotype entry inhibition, cell reporter; Potency, µM (highest dose often 37.9 µM), for inactives: at the top dose activity change, negative = inhibition, most hits filed as inhibitors; 300,000 tested, 1.2% active; calls by dose curve; tested in HEK293 cells; note: potency is the fitted concentration of half-maximal effect; % is set by controls: 0 for no effect and ±100 for the full control effect; nearly all actives have a fitted effect of over 50% in size
Shiga toxin inh = inhibitors of Shiga toxin in Vero cells; Vero cells, Shiga toxin protein synthesis inhibition reporter; 290,000 tested, 9.2% active; inhibition, % at 38.7 µM; AID 2315; in the data active = inhibition mostly above about 28%, no sharp cut-off; inactive = mostly below about 43%; note: 0% is about no effect
Marburg entry inh = Marburg virus entry inhibition; 300,000 tested, 1.8% active; Potency, µM (highest dose often 37.8 µM), for inactives: at the highest dose activity change, negative = inhibition, usual class: inhibitors; Marburg virus pseudotyped entry inhibition, cell reporter; calls by dose curve; tested in HEK293 cells; note: potency is the fitted concentration of half-maximal effect; % is set by controls: 0 for no effect and ±100 for the full control effect
FMDV antiviral = foot and mouth disease virus antiviral activity | 410,000 tested, 1.2% active | AID 1159524 | Potency, µM (top dose mostly 57.9 µM), inactives show at the highest dose activity change, negative = inhibition, actives largely listed as inhibitors | FMDV antiviral cell-based qHTS; calls by dose curve; tested in HEK293T cells; note: read-out not given here; potency is the fitted concentration of half-maximal effect; % is set by controls: 0 for no effect and ±100 for the full control effect; nearly all actives have a fitted effect of over 45% in size
Cycloheximide cs = counter-screen hit for Shiga toxin inhibitors, cycloheximide. cell reporter, cycloheximide protein synthesis inhibition counterscreen. max response, %. 300,000 tested, 12% active. AID 2314; in the data active = max response mostly above about 13%, no sharp cut-off; inactive = mostly below about 14%; note: read at 38.3 µM for the half of the compounds with a filed dose; 0% is about no effect
The depositor's hits bear a star; ! = a repeat was not active; [ ] = remark or other dose.

COC(=O)c1cc(NC(=O)/C=C/c2ccc3c(c2)OCO3)cc(C(=O)OC)c1 was read as HCV inhibitor inconclusive, LASV entry inh inconclusive, Shiga toxin inh -2.4, Marburg entry inh inconclusive, FMDV antiviral -10.4% and Cycloheximide cs -2.1.
For CC(=O)c1ccc(N2CCN(C(=O)c3cc(-c4ccc5c(c4)OCO5)nc4ccccc34)CC2)cc1 the results were HCV inhibitor inconclusive, LASV entry inh -10.1%, Shiga toxin inh 36.2*, Marburg entry inh inconclusive, FMDV antiviral 0.0% and Cycloheximide cs 20.4*.
Screening Cc1nn2c(-c3ccc(Cl)cc3)nnc2s1 returned HCV inhibitor 11.8%, LASV entry inh -6.6%, Shiga toxin inh 6.2, Marburg entry inh inconclusive, FMDV antiviral 16.6% and Cycloheximide cs -3.9.
Screening Cc1ccc(OCCn2c(=O)sc3ccccc32)cc1 returned HCV inhibitor -26.3%, LASV entry inh 1.4%, Shiga toxin inh 60.5*, Marburg entry inh inconclusive, FMDV antiviral 2.2% and Cycloheximide cs 45.0*.
For COc1cccc(NC(=O)/C=C/c2ccc(S(=O)(=O)N3CCOCC3)cc2)c1 the results were HCV inhibitor inconclusive and FMDV antiviral -22.6%.
Screening S=C(Nc1ccc(Cl)cc1)N1CCCCC1 returned HCV inhibitor 8.0%, LASV entry inh 16.7%, Shiga toxin inh 28.4, Marburg entry inh -3.6%, FMDV antiviral 68.4% and Cycloheximide cs 13.0*.
`Cc1ccc(C(=O)N/N=C\c2sccc2C)cn1` gave HCV inhibitor 24.9%, Shiga toxin inh 73.4*, FMDV antiviral 58.9% and Cycloheximide cs 34.1*.
For Cc1ccc(C)c(N2CCN(C(=O)Cc3cn(C)c4ccccc34)CC2)c1 the results were HCV inhibitor inconclusive, LASV entry inh 20.6µM*, Shiga toxin inh -17.8, Marburg entry inh 18.3µM*, FMDV antiviral inconclusive and Cycloheximide cs -3.1.
CC(NC(=O)/C=C/c1ccco1)c1nc2ccccc2n1Cc1c(Cl)cccc1Cl (stereo unspecified) was read as HCV inhibitor 1.7%, LASV entry inh -1.3%, Shiga toxin inh 44.0*, Marburg entry inh -17.9%, FMDV antiviral -22.9% and Cycloheximide cs 21.6*.
`CCOC(=O)c1nnc2cc(-c3ccccc3)nn2c1C` gave HCV inhibitor -7.2%, LASV entry inh -21.8%, Shiga toxin inh 11.3, Marburg entry inh inconclusive, FMDV antiviral -8.3% and Cycloheximide cs 28.4*.
`CN(CCc1ccccc1)C(=O)c1cc(COc2cccc(C(F)(F)F)c2)on1` gave HCV inhibitor inconclusive, Shiga toxin inh 60.4*, FMDV antiviral 13.3% and Cycloheximide cs 23.5*.
Screening C/C(CC(=O)Nc1ccc2c(c1)OCCO2)=N\NC(=O)c1ccccc1Cl returned HCV inhibitor 14.4%, LASV entry inh -12.6%, Shiga toxin inh 75.8, Marburg entry inh 19.2%[46.1 µM], FMDV antiviral 31.0% and Cycloheximide cs 20.5*.
O=C(Nc1ncccc1O)c1ccc(Oc2ccccc2)cc1 was read as HCV inhibitor 5.2%, LASV entry inh inconclusive, Shiga toxin inh 70.7*, Marburg entry inh -29.1%[46.1 µM], FMDV antiviral -2.7% and Cycloheximide cs 52.4*.
Screening CC(=O)c1ccc(OCCCC(=O)Nc2ccc(Cl)c(S(=O)(=O)N3CCOCC3)c2)cc1 returned HCV inhibitor 2.51µM* and FMDV antiviral 15.8µM*.
CNS(=O)(=O)c1ccc(NC(=O)c2cc(-c3ccncc3)nc3ccc(Cl)cc23)cc1 was read as LASV entry inh -0.9%, Shiga toxin inh 26.0, Marburg entry inh -12.8%, FMDV antiviral 0.6% and Cycloheximide cs 9.1.
`N/C(=N\OC(=O)c1ccccc1[N+](=O)[O-])c1ccccn1` gave HCV inhibitor -15.8%, LASV entry inh inconclusive, Shiga toxin inh 26.0, Marburg entry inh inconclusive, FMDV antiviral -57.7% and Cycloheximide cs 12.2.
`CC1S/C(=N/N=C2CCCCC2)NC1=O` (stereo unspecified) gave HCV inhibitor 13.0%, LASV entry inh 19.7%, Shiga toxin inh 32.7, Marburg entry inh inconclusive, FMDV antiviral -14.0% and Cycloheximide cs 30.1*.
For CC(=O)c1ccc(NC(=O)Nc2cccc(Cl)c2)cc1 the results were HCV inhibitor -17.5%, LASV entry inh -2.5%, Shiga toxin inh 60.6*, Marburg entry inh -26.7%[46.1 µM], FMDV antiviral 11.1% and Cycloheximide cs 36.7*.
`O=C(NCc1ccc2c(c1)OCO2)c1cnc2n(c1=O)CCS2` gave HCV inhibitor -1.9%, Shiga toxin inh -18.4, FMDV antiviral -6.3% and Cycloheximide cs -4.7.
Screening COc1ccc(SCCN2CC[C@@H](O)CCC2=O)cc1 returned HCV inhibitor 0.7% and FMDV antiviral 18.5%.
`COc1ccccc1NC(=O)COC(=O)c1cc([N+](=O)[O-])ccc1N1CCCC1` gave HCV inhibitor 12.6µM* and FMDV antiviral inconclusive.
O=C1/C(=C/c2ccccc2O)SC(=S)N1Cc1cccnc1 was read as HCV inhibitor -0.6%, LASV entry inh 10.5%, Shiga toxin inh -12.3, Marburg entry inh -3.9%, FMDV antiviral 31.6µM* and Cycloheximide cs 8.8.
